Screening results as filed in PubChem.
OPRM1-OPRD1 inv: inverse agonist of human OPRM1-OPRD1 heterodimerization; P35372+P41143; hit rate 0.21% among 340,000; cell-based MOR-DOR heterodimer luminescence, inverse agonism; inhibition, % at 9.3 µM; in the data active means inhibition above about 22%, passing the limit was not always enough;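 further: 0% = cells with DMSO and 100% = wells without cells with DMSO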
HTR5A inv ctr: counter-screen for OPRM1-OPRD1 inverse agonists: human HTR5A inverse agonism; P47898; HTR5A cell line, luminescence; inhibition, % at 9.3 µM; hit rate 0.083% among 340,000; AID 504634; in the data active means inhibition mostly above about 23%, no sharp cut-off; inactive means mostly below about 18%;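 further: 0% = cells with DMSO and 100% = no-cell wells with DMSO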
Target sequence (P47898 whole entry, looked up): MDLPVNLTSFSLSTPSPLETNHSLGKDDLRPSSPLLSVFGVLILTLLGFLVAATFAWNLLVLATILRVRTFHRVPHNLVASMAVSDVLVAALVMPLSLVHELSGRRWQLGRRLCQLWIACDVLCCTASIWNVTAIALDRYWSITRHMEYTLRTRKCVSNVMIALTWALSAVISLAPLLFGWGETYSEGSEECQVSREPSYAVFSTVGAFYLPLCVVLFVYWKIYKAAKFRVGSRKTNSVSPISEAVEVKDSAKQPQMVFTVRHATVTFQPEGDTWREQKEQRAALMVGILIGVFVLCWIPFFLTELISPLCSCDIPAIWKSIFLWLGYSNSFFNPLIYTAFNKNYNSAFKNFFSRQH
HTR5A ag ctr: counter-screen for OPRM1-OPRD1 agonists: human HTR5A agonism | P47898 | HTR5A agonist assay, luminescence, cell-based | activation, % at 9.3 µM | hit rate 0.61% among 340,000 | AID 504692; in the data active means activation mostly above about 9.5%, no sharp cut-off; inactive means mostly below about 7.6%;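 further: 0% = cells with vehicle only and 100% = reference agonist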
OPRM1-OPRD1 ag: agonists of human mu-delta opioid receptor heterodimerization; AID 504326; P35372+P41143; cells, OPRM1-OPRD1 heterodimerization, luminescence; hit rate 0.3% among 340,000; activation, % at 9.3 µM; in the data active means activation above about 18%;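 further: 0% = vehicle-treated cells and 100% = reference agonist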
MOR-DOR inv conf: OPRM1-OPRD1 heterodimer inverse agonism, confirmation; cells expressing OPRM1/OPRD1 heterodimer, luminescence; hit rate 20% among 580; shares compounds with OPRM1-OPRD1 inv; inhibition, % at 9.3 µM; in the data active means inhibition above about 32%;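 further: 0% = cells with DMSO and 100% = wells lacking cells with DMSO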
HTR5A inv ctr2: HTR5A inverse agonism, opioid heterodimer counter-screen; inhibition, % at 9.3 µM; shares compounds with OPRM1-OPRD1 inv; AID 504914; HTR5A-expressing cells, luminescence; 580 tested, under 10 active; call rule not given here;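 further: 0% = cells with DMSO and 100% = no-cell wells with DMSO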
* = called active by the depositor; i = inactive; · = no result shown. The list is not random: actives were taken first. Their share in the collection is about 1.1%.

SMILES	OPRM1-OPRD1 inv	HTR5A inv ctr	HTR5A ag ctr	OPRM1-OPRD1 ag	MOR-DOR inv conf	HTR5A inv ctr2
CC(=O)Nc1ccc(O)c(-c2nc3ccccc3s2)c1	26.4*	-1.9	3.4	-3.8	-47.2	-8.2
Cc1cccc(OC(C)C(=O)Nc2ccc(N3CCCCC3)cc2)c1 (stereo unspecified)	-20.8	-7.1	2.4	3.9	·	·
CCC(=O)Oc1ccc(C(=O)Nc2cccc(C(=O)NCC(C)C)c2)cc1	32.4*	3.8	-1.4	-4.5	-47.4	-10.3
CC(C)CNS(=O)(=O)c1cc(C(=O)OCC(=O)c2ccc3c(c2)OCCO3)c(Cl)cc1Cl	1.7	-6.6	2.2	-0.3	·	·
O=C(NCc1ccc2c(c1)OCO2)c1cc(-c2ccccc2Cl)on1	-2.5	-14.9	-0.3	0.4	·	·
CC1CN(C(=O)CCC(=O)NCc2ccccc2Cl)c2ccccc2S1 (stereo unspecified)	15.7	9.7	-3.7	-3.2	·	·
CN(c1ccccc1C(=O)Nc1ccc(S(=O)(=O)N2CCOCC2)cc1)S(=O)(=O)c1ccccc1	33.2*	4.9	3.1	-6.5	-3.2	-15.4
COc1cccc(C(=O)NC(=S)Nc2nnn(C)n2)c1	27.9*	9.3	0.8	-5.0	-2.0	14.7
O=C(COC(=O)c1cnccn1)c1ccc(Cl)c([N+](=O)[O-])c1	81.5*	13.4	-6.3	-15.4	-113.2	-46.2
C/C(CC(=O)Nc1ccc(N(C)C)cc1)=N\NC(=O)c1cnccn1	38.6*	17.7	1.8	-8.6	6.7	-10.7
O=C(COC(=O)c1ccc(O)cc1O)NC1CC1	11.1	16.5	-6.6	-2.9	·	·
CC1(C)Cc2c(c(=S)nc(-c3ccccc3)n2Cc2cccnc2)CO1	11.4	3.9	-0.8	-2.2	·	·
COC(=O)c1ccc2c(c1C(=O)OC)CN(S(=O)(=O)C(C)(C)C)[C@@H]2CCO	-13.8	9.5	-2.8	3.0	·	·
CC(Oc1ccccc1)C(=O)N=Nc1c(O)[nH]c2ccc([N+](=O)[O-])cc12 (stereo unspecified)	45.4*	9.9	-3.7	-6.3	16.7	-7.6
COc1cccc(/C=C/C(=O)OCC(=O)c2ccc(S(=O)(=O)N3CCCCC3)cc2)c1OC	31.3*	13.4	-5.3	-5.7	-32.3	17.0
O=C1C(=O)N(CCS(=O)(=O)c2ccccc2)c2ccc(Cl)cc21	3.5	-1.9	0.5	-0.7	·	·
COc1cc(/C=C/C(=O)OCC(=O)c2ccc(S(=O)(=O)N3CCCCC3)cc2)cc(OC)c1OC	18.3	-15.1	6.4	-3.8	·	·
COCCCNC(=O)CN(c1cc([N+](=O)[O-])ccc1OC)S(C)(=O)=O	12.2	5.0	-3.5	-2.6	·	·
COc1cc(NC(=O)COc2ccccc2Cl)ccc1NC(=O)c1cccs1	-32.9	-17.6	7.9	4.0	·	·
O=C(NC12CC3CC(CC(C3)C1)C2)C1CCCN1C(=O)Nc1ccccc1 (stereo unspecified)	-9.9	-7.8	2.6	1.2	·	·
CCn1cc(S(=O)(=O)Nc2cccnc2)cn1	37.1*	6.7	-10.2	-6.9	41.4*	-12.1
Cc1cc(C=O)c(C)n1-c1ccc(N2CCCC2)c([N+](=O)[O-])c1	8.1	3.7	-1.0	-1.5	·	·
CCOC(=O)c1ccc(CC(=O)c2oc3cc(O)ccc3c2C)o1	34.5*	-8.7	-0.7	-5.9	27.5	-2.3
O=C(COC(=O)c1cccs1)Nc1ccc(F)c(F)c1	7.2	-23.9	9.5	-1.8	·	·
C=CCn1c(CCn2c3ccccc3c3ccccc32)n[nH]c1=S	9.4	24.5	1.6	-2.1	·	·
SMILES	OPRM1-OPRD1 inv	HTR5A inv ctr	HTR5A ag ctr	OPRM1-OPRD1 ag	MOR-DOR inv conf	HTR5A inv ctr2
CCC(=O)N1CCN(c2ccc(NC(=O)COc3ccccc3[N+](=O)[O-])cc2)CC1	10.7	2.0	5.6	-2.0	·	·
C/C(=N/Nc1ccnc2cc(Cl)ccc12)c1ccc(O)cc1	-45.0	7.6	3.7	8.1	·	·
Cc1ccc2[nH]c(O)c(N=Nc3ccccc3C)c2c1	31.7*	1.5	3.1	-5.0	3.8	4.0
Cc1cc(S(=O)(=O)NCc2ccc3c(c2)OCO3)ccc1F	7.2	-25.6	-4.3	-1.4	·	·
Cc1cc(C(=O)NNC(=S)NC(C)c2ccccc2)c2ccccc2n1 (stereo unspecified)	34.2*	-12.4	3.4	-6.4	5.5	-13.2
COc1ccc(-c2nc(=S)c3c(n2Cc2cccnc2)CC(C)(C)OC3)cc1	33.1*	-23.3	0.8	-6.5	42.2*	4.7
CCC1=NC(c2ccc(Br)cc2)N(O)C1(C)C (stereo unspecified)	33.1*	3.0	-1.1	-5.8	25.5	-6.5
CCOC(=O)CSc1n[nH]c(=O)n1CCc1ccccc1	-2.1	-7.9	2.1	0.4	·	·
O=S(=O)(NCc1ccccc1)c1ccc(S(=O)(=O)N2CCCCC2)cc1	-0.1	-14.1	4.3	0.0	·	·
Cc1nn(-c2ccccc2)c(C)c1[N+](=O)[O-]	7.0	-6.0	4.6	-1.3	·	·
NC(=S)c1cc2ccc(O)cc2oc1=O	30.8*	-1.3	-5.0	-5.4	11.0	0.6
Cc1onc(-c2c(F)cccc2Cl)c1C(=O)N1CCCC1	11.0	13.2	-5.3	-1.7	·	·
O=C(O)CC(CC(=O)NCC(O)c1ccccc1)c1ccccc1 (stereo unspecified)	12.8	10.6	-2.8	-2.6	·	·
CC(C(=O)OCC(=O)c1cccc([N+](=O)[O-])c1)N1C(=O)C2C3C=CC(C3)C2C1=O (stereo unspecified)	47.6*	19.1	-6.8	-8.9	i	-15.8
CC1(C)Cc2c(cnn2-c2ccc(F)cc2)C(NC(=O)C2=NNC(=O)CC2)C1 (stereo unspecified)	4.3	-3.7	5.2	-0.8	·	·
COc1ccc(NS(=O)(=O)c2cccc(C(=O)N(C)Cc3ccc(SC)cc3)c2)cc1	13.6	1.2	-0.4	-2.1	·	·
CC1CCN(CCNC(=O)c2ccc3c(=O)n(Cc4ccc(Cl)cc4)c(=S)[nH]c3c2)CC1	-28.5	-11.1	7.6	5.5	·	·
CCn1nc([N+](=O)[O-])c(C(C#N)c2nc3cc(C(F)(F)F)ccc3s2)c(Cl)c1=O (stereo unspecified)	30.9*	1.4	-1.5	-5.8	-3.9	-73.4
Cc1ccc(C)c(S(=O)(=O)N=Nc2c(O)[nH]c3ccccc23)c1	45.8*	23.3	-8.4	-8.3	18.6	8.6
COCCNC(=O)c1cccc(OC2CCN(Cc3ccc(F)c(OC)c3)CC2)c1	1.6	4.6	-1.2	-0.4	·	·
O=C(CC1(O)C(=O)Nc2ccccc21)c1ccc(-n2cnnn2)cc1 (stereo unspecified)	40.1*	14.8	-4.4	-8.8	32.8*	-1.2
O=S(=O)(NNc1cccc(Cl)n1)c1ccc(Cl)cc1	79.7*	14.3	-5.6	-19.6	49.8*	6.3
COc1ccc(N2C(=O)c3ccccc3NC2c2ccc(OC)c(CSc3ccccn3)c2)cc1 (stereo unspecified)	-48.0	11.5	1.3	8.2	·	·
COc1cc(OC)cc(C(=O)NC(=S)Nc2nnn(C)n2)c1	41.1*	0.7	-1.4	-8.2	24.8	7.0
O=S(=O)(c1ccc2c(c1)C(=NO)c1cc(S(=O)(=O)N3CCCCC3)ccc1-2)N1CCCCC1	-47.8	-18.0	-1.1	8.2	·	·
O=C(CNc1ccc(F)cc1)c1ccccc1	37.0*	13.7	-5.5	-5.7	-8.9	5.8
O=C1Nc2ccccc2C1=Nc1ccc(-c2nnc3n2CCCCC3)cc1	35.4*	6.3	-1.5	-6.8	39.5*	3.5
CCC(OC(=O)C(C)N1C(=O)C(=O)c2ccccc21)C(=O)Nc1ccccc1OC (stereo unspecified)	48.2*	1.9	-3.8	-7.6	10.3	4.2
O=C1CCC[C@@H]2C[C@@]3(C[C@@H]4CCN1[C@H]24)Nc1cc(Cl)ccc1NC3=NC1CCCCC1	-2.5	-17.1	3.5	0.5	·	·
